Here are results for 94 compounds from PubChem BioAssay AID1626 (SRMLSC, 2009).

Hit rate of the full screen: of about 220,000 compounds, about 2,000 (0.91%) were called active. About 2% were inconclusive and are not listed. These entries were drawn from the full list. Entries with a potency or affinity are not part of this list. Values without a mark were called inactive. Rule as the data show it: inconclusive = inhibition above about 80% without an active follow-up result; inactive = below that; test concentration not stated here.

The nature of this experiment: M. tuberculosis H37Rv growth inhibitors, H37Rv strain (AID 1626).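 Also: bacteria incubated seven days before Alamar blue readout; 0% = bacteria only wells and 100% = bacteria with antibiotic wells.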 The following applies: hits give high values, concentration not given here.
As to `COCCSc1nnc(NC(=O)c2ccc(OC)c([N+](=O)[O-])c2)s1`, the inhibition was -5.62%.
Take `CCOC(=O)C(C)Sc1nnc(NC(=O)c2cccc([N+](=O)[O-])c2C)s1` (centres undefined): the inhibition was 27%.
With `O=C(NCc1cccs1)c1cccc(S(=O)(=O)N2CCCCC2)c1`, the inhibition is -1.3%.
On to `O=[N+]([O-])c1cccc(N=NN(CCO)c2cccc([N+](=O)[O-])c2)c1`, for which the inhibition was 7.57%.
For the compound `Cc1ccc(NC(=O)c2cncc(Br)c2)c([N+](=O)[O-])c1`, the inhibition was 5.6%.
For `OCCNc1nc(-c2ccccc2)nc2c1oc1ccccc12`, the inhibition was 1.56%.
Turning to `O=C(Nc1ccccc1)c1nnsc1S(=O)(=O)c1ccc(Cl)cc1`, the inhibition was 2.07%.
With `N/C(=N\S(=O)(=O)c1ccc(Cl)cc1)N1CCOCC1`, the inhibition was -5.14%.
With `O=C(c1ccc(S(=O)(=O)c2ccc(Cl)cc2)cc1)N1CCOCC1` the figure was -6.61%.
As for `CN(C)C(=O)c1nnsc1Sc1ccc(Cl)cc1`, the inhibition is -1.74%.
On to `CCCNC(=O)NS(=O)(=O)c1ccc(Cl)cc1`, for which the inhibition is -12.9%.
As to `O=C(Nc1ccccc1)c1nnsc1S(=O)c1ccc(Cl)cc1` (centres undefined), the inhibition is 47.2%.
Consider `CNC(=O)c1nnsc1S(=O)c1ccc(Cl)cc1` (centres undefined), for which the inhibition is 78.9%.
Turning to `CCCNC(=O)c1nnsc1Sc1ccc(Cl)cc1`, the inhibition was 18.6%.
Turning to `CNC(=O)CCC(=O)Nc1ccc(C)cc1`, the inhibition was -1.09%.
In the case of `COc1ccc(C2C(C(=O)O)CCC(=O)N2c2ccc(C)cc2)cc1OC` (centres undefined), the inhibition is -2.58%.
As for `C=C(C)Cn1c(SCCCO)nc2c1c(=O)[nH]c(=O)n2C`, the inhibition is -7.43%.
Consider `O=C(NC1CC1)C1=COCCO1`, for which the inhibition is -8.37%.
For `O=C(Nc1ccccc1N1CCOCC1)c1cc(F)cc(F)c1`, the inhibition is -4.82%.
With `N#Cc1cc(C(=O)c2cc(Cl)ccc2O)cn(-c2ccccc2)c1=O` the figure was -3.03%; with `Cc1ccc(C(=O)NNC(=O)Cn2nnc3ccccc32)cc1`, -15.4%; with `CN1CCN(C(=O)c2cnn(-c3ccccc3)c2NC(=O)c2ccccc2)CC1`, -6.4%.
As to `O=C(N/N=C/c1cccc([N+](=O)[O-])c1)c1cccs1`, the inhibition was 4.78%.
As to `COc1ccc(C(C)=O)cc1COC(=O)c1ccc(S(=O)(=O)N(C)C)cc1`, the inhibition is -3.54%.
Turning to `O=C(Nc1ccn(Cc2c(F)c(F)cc(F)c2F)n1)c1cccc(Cn2cc([N+](=O)[O-])cn2)c1`, the inhibition is 2.31%.
On to `CC1=C(C(=O)N2CCOCC2)C(c2c(F)cccc2F)NC(=O)N1` (centres undefined), for which the inhibition is -2.62%.
In the case of `CCOC(=O)C1CCCN(S(=O)(=O)c2ccc(S(N)(=O)=O)cc2)C1` (centres undefined), the inhibition is -2.7%.
Regarding `Cc1nnsc1-c1c(C(=O)N2CCOCC2)c(C)nn1-c1ccc(Cl)cc1`, the inhibition is 3.63%.
For the compound `O=C(c1cc(Cl)ccc1Cl)N1CCOCC1`, the inhibition is -11%.
Consider `Cc1c(C(=O)Nc2cccc(S(=O)(=O)N3CCCC3)c2)oc2ccccc12`, for which the inhibition is 0.77%.
With `CCC(CC)C(=O)Nc1cccc(C(=O)Nc2ccc3c(c2)OCO3)c1` the figure was 0.36%.
With `CC1CC(C)CN(C(=O)c2ccc3c(c2)N(Cc2ccccc2)CCS3)C1` (centres undefined), the inhibition was 8.05%.
For `CC1Cc2ccccc2N1C(=O)Cn1c(=O)cc(O)c2ccccc21` (centres undefined), the inhibition was -9.25%.
Turning to `COCCCn1c(SCC(=O)Nc2ccc(C)cc2)nc2ccccc2c1=O`, the inhibition was -3.97%.
On to `CN(C)CCCn1c(SCC(=O)N2c3ccccc3Sc3ccccc32)nc2ccccc2c1=O`, for which the inhibition was 0.3%.
Regarding `O=C(CSc1nc2ccccc2[nH]1)Nc1nc(-c2cccc(Br)c2)cs1`, the inhibition was 9.78%.
With `CCCCn1c(SCC(=O)Nc2nccs2)nc2ccccc2c1=O`, the inhibition was -6.31%.
`CC(=O)c1nnn(-c2ccc([N+](=O)[O-])cc2)c1C`: the inhibition is -0.32%.
For `c1ccc2c(-c3cn4ccccc4n3)c[nH]c2c1`, the inhibition is -5.8%.
Next, `O=C1CC(=C(c2ccccc2)c2ccccc2)C(=O)N1CCN1CCN(c2cccc(Cl)c2)CC1`: 5.45%; `O=C1CC(=C2c3ccccc3-c3ccccc32)C(=O)N1CCCCN1CCN(c2ccccc2)CC1`: 8.38%.
Consider `Cc1ccccc1N1CCN(CCCN2C(=O)CC(=C(c3ccccc3)c3ccccc3)C2=O)CC1`, for which the inhibition was 0.08%.
As for `O=C1CC(=C(c2ccccc2)c2ccccc2)C(=O)N1CCCN1CCN(c2cccc(Cl)c2)CC1`, the inhibition is 12.8%.
As to `COc1cccc(C2C(C(=O)c3cccs3)=C(O)C(=O)N2CCN(C)C)c1OC` (centres undefined), the inhibition is -9.59%.
Next, `Cc1ccc(NP(=O)(Nc2ccc(C)cc2)Oc2ccccc2)cc1`: 5.95%; `O=C(NCc1ccccc1Cl)C1CCCN(c2nc3ccsc3c(=O)s2)C1` (centres undefined): 1.18%.
For `NC(=O)c1nsc(C(=O)N(CC(=O)NCc2ccc3c(c2)OCO3)C2CCCC2)c1N`, the inhibition was 0.67%.
`C=CCNC(=O)/C(C#N)=C/c1c(C)nn(-c2ccc(Cl)cc2)c1Cl`: the inhibition was 4.6%.
In the case of `O=C(CC(Nc1ccccc1Cl)C(=O)OCC(=O)c1cccs1)c1ccccc1` (centres undefined), the inhibition was -5.28%.
With `CC(=O)NC(Cc1ccccc1)C(=O)OCC(=O)c1ccc(Br)cc1` (centres undefined), the inhibition is -1.27%.
Turning to `O=C(CC(Nc1cccc(Cl)c1Cl)C(=O)OCC(=O)c1cccs1)c1ccccc1` (centres undefined), the inhibition is -5.78%.
On to `COc1ccccc1NC(CC(=O)c1ccccc1)C(=O)OCC(=O)c1ccc(F)cc1` (centres undefined), for which the inhibition was 78.2%.
Next, `Cc1ccc(C(=O)NCCCN2CCOCC2)cc1`: 3.65%; `COc1ccc2c(c1)S/C(=C\C(=O)c1ccncc1)N2C`: 0.94%; `COC(=O)c1ccc2c(c1)N(Cc1nc(-c3cccc(C)c3)oc1C)C(=O)C1CCCN21` (centres undefined): 8.29%.
As for `O=C(/C=C/c1ccc(Cl)cc1Cl)c1nc2ccccc2[nH]1`, the inhibition is 0.46%.
In the case of `Cc1ccc(/C=C/C(=O)c2nc3ccccc3[nH]2)cc1`, the inhibition was 0.43%.
Regarding `C/C(=N/NC(=O)CNC(=O)c1cccnc1)c1ccco1`, the inhibition was 7.49%.
For the compound `COc1cccc(CNC(=O)C2CCN(S(=O)(=O)c3c(C)nn(C)c3C)CC2)c1`, the inhibition was -0.47%.
For `O=C(c1ccc2c3c(cccc13)CC2)C1CCCN(Cc2ncc[nH]2)C1` (centres undefined), the inhibition is -5.62%.
With `O=C(c1ccc2c3c(cccc13)CC2)C1CCCN(Cc2ccncc2)C1` (centres undefined) the figure was 3.23%.
Take `O=C(N/N=C1\CC2CC=CC12)c1ccc(Br)cc1` (centres undefined): the inhibition was -7.43%.
Turning to `Cc1ccc2cc(CN(CC3CCCO3)S(=O)(=O)c3ccc4c(c3)OCCO4)c(=O)[nH]c2c1C` (centres undefined), the inhibition was 9.1%.
Take `COC(=O)c1ccccc1N=Nc1c(N)n[nH]c1N`: the inhibition was -10.6%.
Next, `Cc1ccc(-c2[nH]nc(N)c2N=Nc2cccc(Cl)c2C)cc1`: 0.18%; `Nc1n[nH]c(N)c1N=Nc1cccc(F)c1`: 0.51%; `Nc1n[nH]c(N)c1N=Nc1ccc(Cl)cc1`: 1.65%.
As to `CCn1cc(C2=NC(C(C)C)CO2)c2ccccc21` (centres undefined), the inhibition was 5.08%.
In the case of `CCOc1ccc(OCC)c(NC(=O)Nc2ccc3c(c2)N(C)C(=O)CS3)c1`, the inhibition is 1.8%.
As for `O=C(O)c1cc(NC(=O)C2CCCO2)cc(NC(=O)C2CCCO2)c1` (centres undefined), the inhibition was -1.59%.
With `CC1(C)CC(=O)C(/C=N/n2c(C(F)(F)F)nc3ccccc3c2=O)=C(O)C1`, the inhibition is 13.1%.
As for `O=C(CSc1nnc(-c2ccccc2F)n1C1CCCCC1)N1CCCC1`, the inhibition is -3.16%.
Next, `Cc1cc(C)c(OCC(O)CN2CCN(c3ccccn3)CC2)c(C)c1` (centres undefined): -4.16%; `OC(COCc1ccc(Cl)cc1)CN1CCN(c2ccccn2)CC1` (centres undefined): 6.32%; `OC(CN1CCN(c2ccccn2)CC1)Cn1c2ccccc2c2ccccc21` (centres undefined): 34.8%.
Regarding `OC(COC(c1ccccc1)c1ccccc1)CN1CCN(c2ccccn2)CC1` (centres undefined), the inhibition is 3.57%.
`CC(C)C1=C2CCCCC2NC(=O)N1` (centres undefined): the inhibition was -3.19%.
With `O=C(CN1CCSC1=NCc1ccccc1)c1ccccc1` the figure was 0.24%; with `Cc1nc(SCC(=O)OCc2ccccc2)c(C#N)c(-c2ccccc2)c1C(=O)Nc1ccccc1`, 1.59%.
For `Cc1nc(SCC(=O)c2cc3ccccc3oc2=O)c(C#N)c(C)c1C(=O)Nc1ccccc1`, the inhibition is 1.89%.
`N#Cc1ccc(-c2ccccc2)nc1SCC(=O)c1cccc(Cl)c1`: the inhibition is 12.6%.
Consider `Cc1ccc(C(=O)CSc2nc(-c3ccccc3)ccc2C#N)cc1`, for which the inhibition was 4.37%.
Next, `CCCCNC(=O)c1[nH]c(C)c(C(C)=O)c1C`: -1.66%.
Turning to `O=C(O)c1ccc(N/N=C/c2cc3ccccc3nc2Cl)cc1`, the inhibition is 7.73%.
As for `Cc1ccc(C(NC(=O)/C=C\c2ccc3c(c2)OCO3)C(=O)Nc2ccc3c(c2)OCO3)cc1` (centres undefined), the inhibition was 61.7%.
As for `CC(=O)NCC(=O)N(C)C(C(=O)Nc1ccc2c(c1)OCCO2)c1ccc(C)cc1` (centres undefined), the inhibition is 2.18%.
In the case of `Cc1c(Cl)ccc2c(C(N)=O)cc(-c3ccccn3)nc12`, the inhibition was 3.8%.
As for `CC(C)n1nc(C(=O)Oc2ccc(Cl)cc2)c2ccccc2c1=O`, the inhibition is 9.19%.
For `CN1CCN(Cc2nnc3n2-c2ccc(Cl)cc2C(c2ccccc2)=NC3)CC1`, the inhibition was -4.71%.
`Clc1ccc2c(c1)C(c1ccccc1Cl)=NCc1nnc(Br)n1-2`: the inhibition was -0.77%.
With `O=C(CN1C(=O)NC2(CCCCC2)C1=O)NC1CCCc2ccccc21` (centres undefined), the inhibition was -2.8%.
Turning to `CN(CC(=O)N1CCN(c2ccc(F)cc2)CC1)S(=O)(=O)c1ccc(F)cc1`, the inhibition was -7.27%.
With `CC(=O)c1cccc(NC(=O)Cn2cc3c(n2)CCCC3)c1` the figure was -1.86%; with `CC(=O)Nc1ccc(NC(=O)Cn2cc3c(n2)CCCC3)cc1`, -8.53%.

The term inhibition denotes the drop in the measured response relative to a control, in per cent.
